{"source": "the OligoGym collection"}
{"molecular_target": "C6orf203", "assay": "pooled miR-30 sensor sort-seq; sequence = guide strand", "conditions": "shRNA"}
{"sequence": "TAGTAGATTTTGTAGACCTTAT", "sensor-assay potency score (higher = more potent)": -0.878}
{"sequence": "TAGTTTTTGACTACAGTAGGAT", "sensor-assay potency score (higher = more potent)": -0.319}
{"sequence": "TTTCACTTTCAGTCTTCTCTTC", "sensor-assay potency score (higher = more potent)": 0.689}
{"sequence": "TATTACTTTTGAGTCTTACGGA", "sensor-assay potency score (higher = more potent)": -0.0954}
{"sequence": "TTTGTAGAAAGCATCTTCCACT", "sensor-assay potency score (higher = more potent)": -0.297}
{"molecular_target": "C6orf223", "assay": "pooled miR-30 sensor sort-seq; sequence = guide strand", "conditions": "shRNA"}
{"sequence": "AATTAGAGCGCATTAGCCGTGC", "sensor-assay potency score (higher = more potent)": -0.806}
{"sequence": "AAACACTCTGTCTTCCTGCTTT", "sensor-assay potency score (higher = more potent)": 0.482}
{"sequence": "TAATTTCTTCTCGCGCTCGGGG", "sensor-assay potency score (higher = more potent)": -0.685}
{"sequence": "TCTTCTGGATGCTCTGACCATC", "sensor-assay potency score (higher = more potent)": -1.03}
{"sequence": "TTTCTTCTCGCGCTCGGGGTGT", "sensor-assay potency score (higher = more potent)": -0.841}
{"sequence": "TAGAGGAGAGCTCTGAGCCTGG", "sensor-assay potency score (higher = more potent)": -0.55}
{"sequence": "TTGGCTGAGTCAGACTCTCGGA", "sensor-assay potency score (higher = more potent)": -0.102}
{"sequence": "TAATTAGAGCGCATTAGCCGTG", "sensor-assay potency score (higher = more potent)": -0.678}
{"sequence": "TTTGAGGACAGCTGAAGTCTTG", "sensor-assay potency score (higher = more potent)": -0.66}
{"sequence": "TTCTTCTGGATGCTCTGACCAT", "sensor-assay potency score (higher = more potent)": -0.868}
{"sequence": "AAGTCTTGCCACTTCTTCTGGA", "sensor-assay potency score (higher = more potent)": -0.0269}
{"sequence": "TTGAGGACAGCTGAAGTCTTGC", "sensor-assay potency score (higher = more potent)": -0.761}
{"molecular_target": "C6orf48", "assay": "pooled miR-30 sensor sort-seq; sequence = guide strand", "conditions": "shRNA"}
{"sequence": "TAAGTTCTTAGGATATGCCCAG", "sensor-assay potency score (higher = more potent)": -0.415}
{"sequence": "TTCCATAGCAAGGAAGGAGAAC", "sensor-assay potency score (higher = more potent)": -0.82}
{"sequence": "TTAGGATATGCCCAGCACCAGG", "sensor-assay potency score (higher = more potent)": -1.71}
{"sequence": "TCAAGTTGCAGGAATCACTGTC", "sensor-assay potency score (higher = more potent)": 0.907}
{"sequence": "TATTGTGTCAGCAAATTCCATA", "sensor-assay potency score (higher = more potent)": -0.54}
{"sequence": "ATATTGTGTCAGCAAATTCCAT", "sensor-assay potency score (higher = more potent)": -1.29}
{"sequence": "TCACACAGGATAATACAGGAAA", "sensor-assay potency score (higher = more potent)": -0.815}
{"sequence": "TGACAGCTGCTCACACAGGATA", "sensor-assay potency score (higher = more potent)": -1.51}
{"sequence": "ATAGCAAGGAAGGAGAACAGGC", "sensor-assay potency score (higher = more potent)": -1.07}
{"sequence": "TGTCAGCAAATTCCATAGCAAG", "sensor-assay potency score (higher = more potent)": -1.37}
{"sequence": "AGTTGCAGGAATCACTGTCTAA", "sensor-assay potency score (higher = more potent)": -1.7}
{"sequence": "AAGTTCTTAGGATATGCCCAGC", "sensor-assay potency score (higher = more potent)": -0.846}
{"molecular_target": "C6orf58", "assay": "pooled miR-30 sensor sort-seq; sequence = guide strand", "conditions": "shRNA"}
{"sequence": "TTATATGATCTAATCAAGGTTG", "sensor-assay potency score (higher = more potent)": -0.152}
{"sequence": "TAGATTTATCCACATTGTCAAG", "sensor-assay potency score (higher = more potent)": -1.66}
{"sequence": "TTACACCAGAATCAACCGCAGC", "sensor-assay potency score (higher = more potent)": -1.25}
{"sequence": "TATGATTTTATACATCCCCATT", "sensor-assay potency score (higher = more potent)": -1.55}
{"sequence": "TTGGATCAGCTAATCTGCCTGT", "sensor-assay potency score (higher = more potent)": 0.319}
{"sequence": "TTACTGATTGTCAAGTTCGAGT", "sensor-assay potency score (higher = more potent)": -0.967}
{"sequence": "TAATTCATTAATCATTTCCTGA", "sensor-assay potency score (higher = more potent)": -0.771}
{"sequence": "TTCTGTACAAAGATAACCTATA", "sensor-assay potency score (higher = more potent)": -1.09}
{"sequence": "TAGAATAATAATCATATCTGTC", "sensor-assay potency score (higher = more potent)": -0.538}
{"sequence": "TATTCTGTTCATTATCTGGTGC", "sensor-assay potency score (higher = more potent)": -0.148}
{"sequence": "TTTATCCACATTGTCAAGCATA", "sensor-assay potency score (higher = more potent)": -1.01}
